{"source": "PubChem BioAssay AID624296", "about": "(National Center for Advancing Translational Sciences (NCATS), 2012)", "note": "Out of some 350,000 compounds screened, about 9,900 (2.8%) were called active. Where a call stands in place of a potency, no number is given. Another 15% or so got no clear call; they are omitted. Calls come from the whole dose curve; as a rule, active = well fitted activation curve with a large enough effect; inconclusive = small, poorly fitted or top-dose-only effect; inactive = no such curve, though single readings can be large or run the other way. This excerpt belongs to a sample that is enriched for actives. Potency is the fitted concentration of half-maximal effect.", "data": [{"experiment": "A quantitative high throughput screen for small molecules that induce DNA re-replication in MCF 10a normal breast cells; note: nearly all actives have a fitted effect of over 50% in size.", "conditions": "MCF 10A DNA re-replication, Hoechst nuclear intensity, 48 h; series mostly up to 46.1 µM", "values": [{"smiles": "CCCCN(C(=O)c1cccc(N2C(=O)c3ccccc3C2=O)c1)c1c(N)n(CCCC)c(=O)[nH]c1=O", "Potency": "inactive"}, {"smiles": "C/C(CC(=O)NCc1ccc(Cl)cc1)=N\\NC(=O)COc1ccc(C)cc1Br", "Potency": "5.8 µM (active)"}, {"smiles": "O=C(Cn1cc(C(F)(F)F)ccc1=O)Nc1ccc2c(c1)OCCO2", "Potency": "inactive"}, {"smiles": "Cc1ccc(S(=O)(=O)N(C)C)cc1NC(=O)C(C)OC(=O)c1ccc2ccccc2n1", "note": "(stereo unspecified)", "Potency": "inactive"}, {"smiles": "Cc1ccc(NC(=O)CC2S/C(=N/N=C3\\CCCc4ccccc43)NC2=O)cc1", "note": "(stereo unspecified)", "Potency": "14.6 µM (active)"}, {"smiles": "CCOc1ccccc1N(CC(=O)Nc1ccccc1C(=O)OC)S(C)(=O)=O", "Potency": "inactive"}, {"smiles": "COc1cc(NC(=O)COC(=O)c2cc(S(=O)(=O)N3CCOCC3)ccc2F)cc(OC)c1", "Potency": "inactive"}, {"smiles": "N#CCC(=O)Nc1ccc(C(=O)OCC(=O)Nc2sc3c(c2C#N)CCCC3)cc1", "Potency": "inactive"}, {"smiles": "O=C(Nc1nnc(-c2ccccc2)o1)c1cc(-c2cccs2)nc2ccccc12", "Potency": "2.06 µM (active)"}, {"smiles": "CCN(C(=O)COC(=O)CCC(=O)c1cccs1)C1CCCCC1", "Potency": "inactive"}, {"smiles": "COc1ccccc1S(=O)(=O)NCc1ccc(C(=O)N(C)Cc2ccc(F)cc2)cc1", "Potency": "inactive"}, {"smiles": "O=C(O)C(CCc1ccccn1)c1ccccc1", "note": "(stereo unspecified)", "Potency": "inactive"}, {"smiles": "CC1CCCN(CC(O)COc2ccc3c(c2)OCO3)C1", "note": "(stereo unspecified)", "Potency": "inactive"}, {"smiles": "CSc1nc(-c2ccccc2)nc(C(Cl)Cl)n1", "Potency": "2.59 µM (active)"}, {"smiles": "Cc1cc(C(F)(F)F)nn1-c1nc(-c2ccco2)cc(C(F)(F)F)n1", "Potency": "inactive"}, {"smiles": "NN=C(NN=Cc1ccccc1)c1ccccc1", "Potency": "inactive"}, {"smiles": "CCCCn1nc(C(=O)Nc2cccc(C(=O)NC3CC3)c2)c2ccccc2c1=O", "Potency": "inactive"}, {"smiles": "Cc1ccc(S(=O)(=O)Nc2nc(C)cc(N/N=C/c3ccc(O)cc3)n2)cc1", "Potency": "inactive"}, {"smiles": "O=C1CCCCC1C(=O)c1ccccc1", "note": "(stereo unspecified)", "Potency": "inactive"}, {"smiles": "CC1CCCCC1NC(=O)/C(C#N)=C/C=C/c1ccccc1[N+](=O)[O-]", "note": "(stereo unspecified)", "Potency": "2.91 µM (active)"}, {"smiles": "CCOc1ccc(/C=C(/C#N)c2nnc(N3CCOCC3)n2-c2ccccc2)cc1OC", "Potency": "inactive"}, {"smiles": "COc1ccc(-c2nn(-c3ccccc3)cc2/C=C2/SC(=S)N(CCCC(=O)O)C2=O)c(C)c1", "Potency": "inactive"}, {"smiles": "Cn1c(=O)[nH]c(=O)c2c1nc(Br)n2CCCCSc1nc2ccccc2o1", "Potency": "7.31 µM (active)"}, {"smiles": "O=C(NN=C1CCC(=NNC(=O)c2cccnc2)CC1)c1cccnc1", "Potency": "0.58 µM (active)"}, {"smiles": "Cc1ccc2c(N)c(C(=O)c3ccccc3)sc2n1", "Potency": "inactive"}, {"smiles": "COc1ccc(NS(=O)(=O)c2cc(NC(=O)COc3ccccc3F)ccc2OC)cc1", "Potency": "inactive"}, {"smiles": "Cc1cc(CO)nn1-c1ccc([N+](=O)[O-])cc1", "Potency": "inactive"}, {"smiles": "CCOC(=O)c1cc2c(=O)n3ccccc3nc2n(CC(C)C)c1=NC(=O)c1c(-c2c(F)cccc2Cl)noc1C", "Potency": "3.26 µM (active)"}, {"smiles": "CC(C)Sc1nnc([C@H](Cc2ccccc2)NC(=O)OC(C)(C)C)o1", "Potency": "inactive"}, {"smiles": "COc1ccc(CCC(C)N2CCc3ccccc3C2)cc1", "note": "(stereo unspecified)", "Potency": "inactive"}, {"smiles": "COc1ccc(OCCNC(=O)c2cc(C3CC3)nc3c2cnn3C(C)C)cc1", "Potency": "inactive"}, {"smiles": "COc1ccccc1-c1sc2ccccc2c1-c1ccc(C(C)=O)cc1", "Potency": "inactive"}, {"smiles": "O=c1ccc2c(-c3ccccc3S(=O)(=O)O)c3ccc(O)c(O)c3oc-2c1O", "Potency": "inactive"}, {"smiles": "CN(C)C(=O)CCc1ccc2c3c([nH]c2c1)[C@]1(C)[C@@H](C(=O)N2CCOCC2)C[C@H](CC(=O)NCCc2ccccn2)C(=O)N1CC3", "Potency": "inactive"}, {"smiles": "CC(=O)OC1CCC2(C)C(=CCC3C4CC(=O)N(O)C(=O)C4(C)CCC32)C1", "note": "(stereo unspecified)", "Potency": "inactive"}, {"smiles": "COc1ccc(NC(C)=O)cc1NC(=O)CN1CCN(c2ccccn2)CC1", "Potency": "inactive"}, {"smiles": "CC/C(=C(/c1ccccc1)c1ccc(OCC[N+](C)(C)C)cc1)c1ccccc1", "Potency": "inactive"}, {"smiles": "CCSc1nsc(NC(=O)Nc2ccccc2OC)n1", "Potency": "inactive"}, {"smiles": "Cc1ccc(OCC(=O)Nc2ccc(NC(=O)c3cccs3)cc2)c(C)c1", "Potency": "20.6 µM (active)"}, {"smiles": "O=S(=O)(c1ccccc1)N(CC(O)CN1CCCCC1)c1ccccc1", "note": "(stereo unspecified)", "Potency": "inactive"}, {"smiles": "COC(=O)CSC1=C(C#N)C(c2ccccc2OC)C(C(=O)OC)C(=O)N1", "note": "(stereo unspecified)", "Potency": "inactive"}, {"smiles": "CCCCOC(=O)Cn1c(=O)n(CC(=O)OCCCC)c2cc(C)ccc21", "Potency": "inactive"}, {"smiles": "Cc1ccc(S(=O)(=O)N2CCN(c3ccccc3)CC2)cc1C", "Potency": "inactive"}, {"smiles": "Cc1ccc(NC(=O)C(C)OC(=O)C2CC3CCCC(C2)C3=O)cc1S(=O)(=O)N1CCOCC1", "note": "(stereo unspecified)", "Potency": "inactive"}, {"smiles": "O=C(Cc1ccc(Cl)cc1)c1ccccc1", "Potency": "inactive"}, {"smiles": "C[C@H]1COC(=O)[C@H](CC(=O)OC(C)(C)C)C/C=C\\C[C@@H](CC(=O)N[C@H](CO)Cc2ccccc2)C(=O)N1", "Potency": "inactive"}, {"smiles": "COc1ccc(-c2nc3c(s2)CCc2onc(-c4ccc(Br)cc4)c2-3)cc1", "Potency": "inactive"}, {"smiles": "CCN(CC)C(=O)[C@H]1CC(CC(=O)NCc2ccco2)C(=O)N2CCc3c([nH]c4ccccc34)[C@]12C", "note": "(stereo partly specified)", "Potency": "inactive"}, {"smiles": "O=C1CC(c2ccccc2)C(=O)N2C(=O)CC(c3ccccc3)C(=O)N12", "note": "(stereo unspecified)", "Potency": "inactive"}, {"smiles": "COc1cc(CNCCN(C)C)ccc1OCc1c(F)cccc1Cl", "Potency": "inactive"}, {"smiles": "COc1ccc(S(=O)(=O)N2CCOC2CNC(=O)C(=O)NCc2ccncc2)cc1OC", "note": "(stereo unspecified)", "Potency": "inactive"}, {"smiles": "Cc1cc(C)c[n+](-c2nc3ccccc3nc2[N-]S(=O)(=O)c2cccs2)c1", "Potency": "inactive"}, {"smiles": "Cc1ccc(C(C[N+](=O)[O-])c2c(C)cc3ccccn23)cc1", "note": "(stereo unspecified)", "Potency": "20.6 µM (active)"}, {"smiles": "COc1ccc(-n2c(=S)[nH]c3sc4c(c3c2=O)CCc2ccccc2-4)cc1", "Potency": "inactive"}, {"smiles": "COc1ccc(S(=O)(=O)N(C)C[C@H]2Oc3c(NC(=O)Nc4ccc5c(c4)OCO5)cccc3C(=O)N([C@H](C)CO)C[C@@H]2C)cc1", "Potency": "inactive"}, {"smiles": "CC(=O)Nc1cc(C(=O)O)ccc1S(=O)(=O)c1ccc(Cl)cc1", "Potency": "inactive"}]}]}
